Shown are actives, neighbours in structure and some others; about 4.1% of the full set was active somewhere.
hgDAF12 agonist: hgDAF-12 agonism, primary luciferase screen; AID 687014; HEK293 GAL4-hgDAF12 UAS-luciferase reporter, agonist luminescence; normalized to butyrate control; activation, % at 6.8 µM; 370,000 tested, 1.8% active;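 active = activation above a cutoff set at the mean of all screened compounds plus 3 SD, cut at about 10% in these data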;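 note: 0% = DMSO wells and 100% = sodium butyrate wells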
DAX1 inh-1: inhibitors of human orphan nuclear receptor DAX1 (NR0B1) | P51843 | HEK293 Gal4-DAX1 luciferase reporter, luminescence | inhibition, % at 6.75 µM | 340,000 tested, 0.99% active | AID 504766;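 active = inhibition above the mean over all tested compounds plus 3 SD, cut at about 4.2% in these data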;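 note: 0% = DAX1-transfected cells with DMSO and 100% = empty-vector control cells with DMSO; inhibition shows as a rise in luminescence from relieved DAX1 repression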
Target sequence (P51843 207-470 limits assumed): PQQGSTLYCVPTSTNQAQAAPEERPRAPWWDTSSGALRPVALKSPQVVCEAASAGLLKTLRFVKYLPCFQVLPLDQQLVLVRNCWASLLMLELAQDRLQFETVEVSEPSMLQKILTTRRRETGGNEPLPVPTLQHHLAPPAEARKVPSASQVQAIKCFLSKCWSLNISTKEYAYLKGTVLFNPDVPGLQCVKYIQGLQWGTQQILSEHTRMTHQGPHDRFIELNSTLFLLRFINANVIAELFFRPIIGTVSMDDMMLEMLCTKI
hcDAF12 agonist: activates DAF-12 receptor from parasite H. contortus. activation, % at 6.8 µM. HEK293 hcDAF-12 lit1-tk-luc reporter, luminescence; 0% DMSO, 100% Δ7-dafachronic acid. 370,000 tested, 1.4% active;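 active = activation above the mean of all tested compounds plus 3 SD, cut at about 5.5% in these data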;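 note: 100% = response to 3 µM Δ7-dafachronic acid high control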
DAX1 inh-2: blocks DAX1 repression of SF-1 activated StAR promoter. HEK293T StAR-luciferase reporter, SF-1/DAX-1 repression relief. 370,000 tested, 1.1% active. inhibition, % at 6.8 µM. AID 652010;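 active = inhibition above the mean over all tested compounds plus 3 SD, cut at about 3.6% in these data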;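 note: 0% = DAX-1 cells with DMSO and 100% = cells lacking DAX-1 with DMSO; higher inhibition means more luminescence from relief of DAX-1 repression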
ssDAF-12 act: S. stercoralis DAF-12 activation, primary screen | HEK293 ssDAF-12/GRIP1 lit1-tk-luc reporter, luminescence; % of 3 µM dafachronic acid response | activation, % at 6.8 µM | 370,000 tested, 1% active;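 active = activation above the mean over all tested compounds plus 3 SD, cut at about 0.9% in these data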;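 note: 0% = DMSO-only wells and 100% = 3 µM delta7-dafachronic acid wells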
LXR ag: activates human LXR-beta, counter-screen for hcDAF-12 agonists | shares compounds with hcDAF12 agonist | HEK293 Gal4-LXR tk-luc reporter, luminescence, 24 h; normalized: DMSO 0%, positive control 100% | activation, % at 6.8 µM | 3,400 tested, under 10 active | AID 743027;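 active = mean percent activation of the reporter above a cutoff set as the average over tested compounds plus their standard deviation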
hcDAF12 conf: confirmation of H. contortus DAF-12 agonists. 3,400 tested, 61% active. shares compounds with hcDAF12 agonist. activation, % at 6.8 µM. HEK293 hcDAF-12 lit1-tk-luc reporter, luminescence; % of Δ7-dafachronic acid response;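 active = mean activation across triplicate tests above the threshold derived from the earlier primary screen, cut at about 5.5% in these data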;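 note: 0% = DMSO only wells and 100% = 3 µM Δ7-dafachronic acid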
hgDAF12 conf: confirmation of H. glycines DAF-12 agonists | activation, % at 6.8 µM | shares compounds with hgDAF12 agonist | HEK293 GAL4-hgDAF12 luciferase reporter, agonist mode; percent of butyrate response | 3,300 tested, 80% active | AID 743050;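 active = mean activation over triplicate wells above the hit cutoff derived from the earlier primary screen, cut at about 11% in these data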;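 note: 0% = DMSO low control and 100% = 2 mM sodium butyrate high control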
LXR ag 2: activates human LXR-beta, counter-screen for DAF-12 agonists; shares compounds with hgDAF12 agonist; activation, % at 6.8 µM; HEK293 Gal4-LXR luciferase reporter, 24 h; 3,300 tested, under 10 active;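 active = mean activation of the triplicate above a set limit carried over from the primary screen, none filed active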
Starred values were filed as active, the others as inactive; x = no result given.

SMILES	hgDAF12 agonist	DAX1 inh-1	hcDAF12 agonist	DAX1 inh-2	ssDAF-12 act	LXR ag	hcDAF12 conf	hgDAF12 conf	LXR ag 2
N#C/C(=C/c1cccs1)c1nc2ccccc2[nH]1	18*	-1	6.8*	0	-1	1	8.4*	14*	1
Fc1ccccc1Nc1nc2ccccc2o1	16*	2	8.2*	3	1	2	9.0*	19*	1
Cc1ccc(Cl)c(N/C=C/C(=O)c2ccccc2)c1	15*	3	13*	3	2.9*	2	16*	26*	1
Cc1ccc(Nc2nc(CSc3nnc(-c4ccncc4)n3C)cs2)cc1	16*	-2	7.3*	4	0	1	4	15*	0
Cc1ccc2c(c1)c1c3n2CCN(CC(N)=O)C3CCC1 (centres undefined)	1	0	0	0	-1	x	x	x	x
CCCn1c(NC(=O)c2ccc(C)cc2)nc2ccccc21	4	0	-1	0	-1	x	x	x	x
O=C(CSc1ncnc2scc(-c3ccc(Cl)cc3)c12)Nc1ccccc1-c1ccccc1	-2	x	-2	-1	-2	x	x	x	x
COC(=O)[C@]12C[C@H](CC(=O)N3CCCC3)C(=O)N(Cc3ccccc3)C1=C[C@H](C(C)(C)C)O[C@@H]2C	0	x	-1	1	-1	x	x	x	x
CCC[C@H]1[C@@H](NC(=O)c2ccc(Cl)c(C(F)(F)F)c2)CC[C@@]23CCCN2C(=O)CCC[C@@H]13	-2	x	-1	x	-2	x	x	x	x
COc1ccc(-n2cc3ccc([N+](=O)[O-])cc3n2)cc1	21*	2	6.7*	2	0	2	7.1*	19*	1
O=C(NCCN1C(=O)C2C3C=CC(C3)C2C1=O)c1cc(Cl)cc(Cl)c1 (centres undefined)	-1	x	-2	0	-1	x	x	x	x
COCc1cn(-c2cccc(-c3noc4c3C(=O)N(CC(=O)N3CCOCC3)CC4)c2)nn1	4	x	-1	1	0	x	x	x	x
Cn1cc(/C=C/C(=O)c2ccccc2)c2ccccc21	14*	-1	12*	2	1.4*	2	13*	22*	1
CCC(=O)NC1=C(Nc2ccc(N)cc2)C(=O)c2ccccc2C1=O	13*	3	7.9*	2	1	1	8.0*	11*	1
COCc1nnc(NC(=O)c2ccc(OC)cc2OC)s1	15*	0	6.8*	2	0	1	4	12*	1
CCCCCCCCN1C(=O)[C@@H](CC(=O)N2CCOCC2)C[C@@]2(C(=O)OC)C1=C[C@H](COCc1ccccc1)O[C@@H]2C	4	x	-1	-1	-2	x	x	x	x
Cc1ccc(Nc2nc(-c3ccncc3)cs2)cc1	16*	1	8.9*	4.2*	2.4*	1	7.2*	19*	1
N#CC(=C1CCCC1)c1nc(-c2ccccc2)cs1	17*	5.2*	7.5*	2	1.7*	1	6.0*	21*	1
O=C(NC1=NCCS1)c1ccc(Cl)c(Cl)c1	20*	5.4*	9.2*	3	1	1	7.5*	18*	1
O=C(NCCCc1ccccc1)[C@H](CO)NC1(C(=O)NCCc2c[nH]c3ccccc23)CCCCC1	-1	x	-2	x	0	x	x	x	x
O=C(NCc1ccco1)C1CCCN(c2ncccn2)C1 (centres undefined)	3	x	-3	0	-1	x	x	x	x
CC(=O)Nc1ccc2nc3ccccc3nc2c1	5	1	4	1	0	x	x	x	x
Cc1ccc(-c2cc(-c3cccc(F)c3)n[nH]2)c(O)c1	14*	5.0*	13*	4.2*	2.5*	1	7.6*	17*	1
CCc1ccc2oc(-c3cccc(N)c3)nc2c1	16*	-1	16*	4.3*	3.3*	2	14*	24*	1
CC(C)=CCC/C(C)=C/CN1C(=O)N(c2ccc(F)cc2)[C@H]2C[C@@H](c3ccccc3)[C@@H](C)[C@@H](C(=O)N3CCOCC3)C[C@H]21	-7	x	-2	-4	-2	x	x	x	x
